The results in this text go back to PubChem BioAssay (NCATS).

Values joined by “and” are separate entries in the source; they are usually repeats but may differ in a detail not shown here. Identical values can stand only once. Inconclusive results are not listed. Where a structure was tested more than once in an assay, its records may differ in their call. Active and inactive are the calls of the source. Unless noted, calls come from the whole dose curve; as a rule, active = well fitted curve in either direction with a large enough effect (not every such curve was filed as active); inconclusive = small, poorly fitted or top-dose-only effect, or another doubt; inactive = flat fitted curve, though single readings scatter.

Assay [1] in a line: AP1 Signaling Pathway (AID 357). Note: % is set by controls: 0 for no effect and ±100 for the full control effect. The settings on record: ME-180 (cervical carcinoma) AP-1-bla reporter, EGF-induced, beta-lactamase ratio, 5 h; at 38 µM (top of the series) unless noted. In a few lines:
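AP-1-bla ME-180 cells with beta-lactamase reporter under AP-1 response element, stimulated with EC50 EGF; compounds titrated, 5 hours at 37 degrees Celsius. CCF4 read at 460/530 nm ratio; positive and negative modulators judged by AC50.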

Assay [2] can be described thus: NFAT Signaling Pathway (AID 444).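 Note: carbachol stimulus at about its EC50 of 1 µM final; % is set by controls: 0 for no effect and ±100 for the full control effect.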 The settings on record: Jurkat NFAT-bla M1, carbachol, beta-lactamase ratio, 5 h; at 38 µM (top of the series) unless noted. In a few lines: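 Jurkat cells with NFAT-driven β-lactamase reporter and co-expressed M1 receptor, stimulated with carbachol (final 1 uM, ~EC50), compound titration, 5 h at 37 °C. CCF4 loaded 1 h at RT; 460/530 nm ratio gave %activity and AC50.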

Assay [3] addresses Cytochrome P450 1A2 (Homo sapiens) (UniProt P05177). The assay is described as follows: p450-cyp1a2 (AID 410; calls by dose curve; note: potency is the fitted concentration of half-maximal effect;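 for activity change, negative = inhibition: -100% = full effect of reference inhibitor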). In a few lines:
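Human CYP1A2 (20nM) demethylated Luciferin-ME at its Km (100uM) in 100mM KPO4. After 10 min compound preincubation, NADPH regeneration ran the reaction 60 min at room temperature. Luciferin was read by luminescence, normalized to 57 uM furafylline.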

Chain of Cytochrome P450 1A2 (Homo sapiens) (P05177 whole entry, looked up): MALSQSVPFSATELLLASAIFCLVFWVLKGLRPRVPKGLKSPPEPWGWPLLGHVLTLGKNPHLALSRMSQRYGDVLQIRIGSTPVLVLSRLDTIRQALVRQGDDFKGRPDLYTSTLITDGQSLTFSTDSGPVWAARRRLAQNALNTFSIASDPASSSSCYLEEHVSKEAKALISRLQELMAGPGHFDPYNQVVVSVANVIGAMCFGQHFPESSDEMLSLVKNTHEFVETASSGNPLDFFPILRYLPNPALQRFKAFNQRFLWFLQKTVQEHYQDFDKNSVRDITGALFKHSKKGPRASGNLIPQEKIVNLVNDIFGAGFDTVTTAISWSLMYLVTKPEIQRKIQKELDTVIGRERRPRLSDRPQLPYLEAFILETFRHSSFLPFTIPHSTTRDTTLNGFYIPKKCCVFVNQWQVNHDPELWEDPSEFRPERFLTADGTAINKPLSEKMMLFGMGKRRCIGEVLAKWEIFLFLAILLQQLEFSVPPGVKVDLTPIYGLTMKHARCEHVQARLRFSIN

Consider `CN(C)CCC(c1ccc(Br)cc1)c1ccccn1` (centres undefined), for which the activity change, negative = inhibition is 14% [at 17.2 µM] (inactive) in assay [1] and -90.1% [at 17.2 µM] (active) in assay [2].

`CCCCOC(=O)NS(=O)(=O)c1sc(CC(C)C)cc1-c1ccc(Cn2c(CC)nc3c(C)cc(C)nc32)cc1`: the Potency in assay [3] is 31.6 µM (active).

With `O=C(O)C1CCNCC1`, the activity change, negative = inhibition in assay [1] is -3.06% (inactive); in assay [2], 11.3% (inactive).

In the case of `CC(C)(C)c1cc(/C=C(\C#N)C(N)=S)cc(C(C)(C)C)c1O`, the Potency in assay [3] is 12.6 µM (active). Also, the activity change, negative = inhibition in assay [2] was -95.5% (active).

Turning to `N#C/C(=C\c1ccc(O)c(O)c1)C(=O)NCCc1ccccc1`, the Potency in assay [3] is 10 µM (active).

As for `CC(C)NC[C@H](O)COc1cccc2ccccc12`, the Potency in assay [3] was 0.2 µM (active).

On to `CN(C)S(=O)(=O)c1ccc2c(c1)/C(=C/c1cc3c([nH]1)CCCC3)C(=O)N2`, for which the Potency in assay [3] is 0.316 µM (active).

Take `COc1cc(CNC(=O)CCCCCCC(C)C)ccc1O`: the activity change, negative = inhibition in assay [1] is -1.77% (inactive); in assay [2], 7.5% (inactive).

Regarding `Fc1ccc(CN(C2=NCCN2)c2c(Cl)cccc2Cl)cc1`, in assay [3], the Potency result was “inactive”. Moreover, the activity change, negative = inhibition in assay [2] was -21.2% (inactive).

As to `N=C(N)c1ccc(N)cc1`, the activity change, negative = inhibition was 6.35% (inactive) in assay [1] and 5.12% (inactive) in assay [2]. Moreover, in assay [3], the Potency result was “inactive”.

`N[C@@H](Cc1c[nH]c2ccccc12)C(=O)O`: the activity change, negative = inhibition in assay [1] was 4% (inactive); in assay [2], -12.3% (inactive).

Turning to `CCc1ccc2c(-c3cccc(Cl)c3)nc(=O)n(CC)c2n1`, the Potency in assay [3] was 0.126 µM (active).

As to `NC1(C(=O)O)CC1`, the activity change, negative = inhibition is 11.9% (inactive) in assay [1] and -11.2% (inactive) in assay [2].

As to `CC[C@H](NC(=O)c1c(C)c(-c2ccccc2)nc2ccccc12)c1ccccc1`, in assay [3], the Potency entry was “inactive and 7.94 µM (active)”. Further, the activity change, negative = inhibition in assay [2] is 2.54% (inactive).
